Our source for the outcome and AC50 values is PubChem BioAssay (EPA / NIEHS).

A word on the AC50: it is the midpoint of the concentration-response curve, whichever way the signal moves.

Records with an inconclusive call do not appear. Where a structure was tested more than once in an assay, its records may differ in their call. Activity calls are given as the source filed them. How the source made its calls, unless noted: active means hit-call score of the fitted dose curve at least 0.9, where 1 is the maximum; inactive means score below 0.9.

In experiment [1] the target is Nucleoli Translocation, AR (gene 367) (UniProt P10275). Nature of the experiment: UPITT_HCI_U2OS_AR_TIF2_Nucleoli_Antagonist: University of Pittsburgh U2OS Androgen Receptor-Transcriptional Intermediary Factor 2 (AR-TIF2) Antagonism High Content Imaging Assay for Nucleoli Translocation (AID 2283997; active means hit-call score of the fitted dose curve at least 0.9, where 1 is the maximum). In a few lines:
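An antagonist-mode imaging screen: engineered U2OS (AR-RFP, TIF2-GFP) exposed to 20 uM compound, 0.2% DMSO. Activity reflects nucleolar red fluorescence change relative to DHT baseline.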

The target is the same in experiment [2]. Nature of the experiment: UPITT_HCI_U2OS_AR_TIF2_Nucleoli_Agonist: University of Pittsburgh U2OS Androgen Receptor-Transcriptional Intermediary Factor 2 (AR-TIF2) Agonism High Content Imaging Assay for Nucleoli Translocation (AID 2283998; active means hit-call score of the fitted dose curve at least 0.9, where 1 is the maximum). The gist of the method: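 Cells express human AR fused to red fluorescent protein and TIF2 fused to GFP. Red fluorescence in the nucleolar region was quantified by high-content imaging and fitted as gain-of-signal against a DMSO baseline. Compounds were tested at 0.195 to 50 uM final (0.5% DMSO).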

Experiment [3] concerns the target Ratio of Nucleoli Translocation and Cytoplasm, AR (gene 367) (UniProt P10275). Nature of the experiment: UPITT_HCI_U2OS_AR_TIF2_Nucleoli_Cytoplasm_Ratio_Antagonist: University of Pittsburgh U2OS Androgen Receptor-Transcriptional Intermediary Factor 2 (AR-TIF2) Antagonism High Content Imaging Assay for Ratio of Nucleoli Translocation and Cytoplasm (AID 2283999; active means hit-call score of the fitted dose curve at least 0.9, where 1 is the maximum;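 further: antagonists lower the DHT-driven ratio of nucleolar to cytoplasmic red signal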). The gist of the method:
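This antagonist-mode endpoint tracks AR-RFP localisation, the nucleolus-to-cytoplasm intensity ratio, in TIF2-GFP-coexpressing U2OS cells. DMSO stays at or below 0.5%; testing spans 20 uM single-dose and 0.195–50 uM series, with DHT setting the activity baseline.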

The target is the same in experiment [4]. In words: UPITT_HCI_U2OS_AR_TIF2_Nucleoli_Cytoplasm_Ratio_Agonist: University of Pittsburgh U2OS Androgen Receptor-Transcriptional Intermediary Factor 2 (AR-TIF2) Agonism High Content Imaging Assay for Ratio of Nucleoli Translocation and Cytoplasm (AID 2284000; active means hit-call score of the fitted dose curve at least 0.9, where 1 is the maximum;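 further: hits raise the red nucleolar to cytoplasm ratio above vehicle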). In a few lines: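 Primary screen at 20 uM final (0.2% DMSO), then triplicate confirmation and dose-response from 0.195 to 50 uM final (0.5% DMSO). Cells: U2OS with AR-RFP and TIF2-GFP. Endpoint is the nucleoli/cytoplasm red-fluorescence ratio, gain-of-signal vs DMSO.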

Experiment [5] in a line: CCTE_Harrill_HTTr_Viability_MCF7: CCTE's 6-hour Cell Viability Assessment for the High-Throughput Transcriptomics (HTTr) Platform, in MCF-7 cells cultured in DMEM + 10% fetal bovine serum, Harrill Lab (AID 2284010). In a few lines:
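Eight-point concentration series, six-hour exposure. Propidium iodide exclusion imaged to assess membrane integrity as a cytotoxicity readout; bidirectional fitting was done with DMSO as negative control and activity baseline.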

Experiment [6] in a line: CCTE_Harrill_HTTr_Apoptosis_MCF7: CCTE's 6-hour Apoptosis Assessment for the High-Throughput Transcriptomics (HTTr) Platform, in MCF-7 cells cultured in DMEM + 10% fetal bovine serum, Harrill Lab (AID 2284011). The gist of the method:
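MCF-7 cells in DMEM + 10% fetal bovine serum were exposed to chemicals for 6 hours over an eight-point dilution series. Caspase-3/7 activation was imaged by high content imaging with CellEvent Caspase 3/7 Green; bidirectional fitting used DMSO as baseline.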

Experiment [7] in a line: CCTE_Harrill_HTTr_CellCount_MCF7: CCTE's Cell Proliferation Assessment for the High-Throughput Transcriptomics (HTTr) Platform, Harrill Lab (AID 2284012; active means hit-call score of the fitted dose curve at least 0.9, where 1 is the maximum;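 further: count of Hoechst-stained nuclei per well by high-content imaging in MCF-7 cells; cells exposed to compound for six hours; intended direction is loss of nuclei count meaning fewer cells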). In a few lines:
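For this full-screen endpoint, MCF-7 cultures received eight compound dilutions for six hours. Well nuclei counts from Hoechst imaging were analyzed relative to DMSO.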

Experiment [8] can be described thus: CCTE_Shafer_MEA_acute_spike_number: CCTE's Neural Acute Assay for Total Number of Spikes, Shafer Lab (AID 2284008).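 On AC50: curve fitted for decrease in spike count so AC50 reflects inhibitors.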 The gist of the method: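 Primary rat cortical neurons on 16-electrode MEA wells; on DIV 13 or 15, 40-min baseline then 40-min recording with compound (0.03-40 uM) at 37 C. Spikes detected at 8x rms noise; percent change versus baseline, DMSO as negative control.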

Experiment [9] can be described thus: CCTE_Shafer_MEA_acute_firing_rate_mean: CCTE's Neural Acute Assay for Mean Firing Rate, Shafer Lab (AID 2284009).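 Further: analyzed for loss of signal so actives lower firing rate relative to DMSO.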 The gist of the method: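 Spontaneous spiking of primary rat cortical networks, DIV 13/15, 37 C. Compound 0.03-40 uM, n ≥3 wells; 40 min baseline vs 40 min treated. Endpoint fitted in loss-of-signal direction against DMSO.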
A short description of experiment [10]: CCTE_Shafer_MEA_acute_burst_number: CCTE's Neural Acute Assay for Single-Electrode Bursts, Shafer Lab (AID 2284013). The gist of the method:
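Burst totals were derived with adaptive spike detection (8x rms threshold) on filtered signals from rat cortical cultures; change relative to pre-treatment baseline after 40-min compound exposure (0.03-40 uM) was fitted in the negative direction against DMSO.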

Experiment [11] is described as follows: CCTE_Shafer_MEA_acute_burst_duration_mean: CCTE's Neural Acute Assay for Mean Burst Duration, Shafer Lab (AID 2284014).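 Further: hits are decreases in mean burst duration relative to DMSO controls.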 In a few lines:
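Acute exposure of mature rat cortical networks (DIV 13 or 15) grown on microelectrode arrays to 0.03-40 uM compound. Mean burst duration compared with the 40-min pre-dose baseline over a 40-min post-dose recording at 37 C.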

Experiment [12] is described as follows: CCTE_Shafer_MEA_acute_per_burst_spike_number_mean: CCTE's Neural Acute Assay for Average Number of Spikes Per Burst, Shafer Lab (AID 2284015).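 Further: hits are decreases in mean spikes per burst versus baseline.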 The gist of the method: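 Rat primary cortical neurons on 48-well MEAs (DIV 13 or 15) were treated with 0.03-40 uM compound at 37 C. Mean spikes per burst over 40 min were recorded before and after exposure and expressed as percent change from baseline, relative to DMSO.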

Experiment [13] can be described thus: CCTE_Shafer_MEA_acute_interburst_interval_mean: CCTE's Neural Acute Assay for Mean Interburst Interval, Shafer Lab (AID 2284016).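 Further: percent change of mean interburst interval versus each well's own pre-dose baseline; curves fitted for decrease in interburst interval relative to DMSO.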 The gist of the method:
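Rat primary cortical neurons on 48-well MEAs at DIV 13 or 15 were exposed acutely to 0.03-40 uM. Spikes detected at 8x rms noise, 37 C. Mean interburst interval from 40 min recordings expressed as percent change from 40 min pre-treatment baseline.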

Experiment [14] is described as follows: CCTE_Shafer_MEA_acute_burst_percentage_mean: CCTE's Neural Acute Assay for Percentage of Spikes in a Burst, Shafer Lab (AID 2284017).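 On AC50: curve fitted for loss of signal so potency reflects decreased burst percentage.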 In a few lines: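 Primary rat cortical neurons on 48-well MEA plates, treated on DIV 13 or 15 at 0.03-40 uM. Spikes detected at 8x rms noise at 37C; percent change from 40-min baseline to 40-min post-dose recording, fitted versus DMSO.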

A short description of experiment [15]: CCTE_Shafer_MEA_acute_burst_percentage_std: CCTE's Neural Acute Assay for Standard Deviation of Burst Percentage, Shafer Lab (AID 2284018).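 Further: fitted in the negative direction so actives lower burst percentage SD.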 In a few lines: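 Primary rat cortical neurons on 16-electrode MEA wells were recorded 40 min at baseline (DIV 13 or 15), then 40 min after compound (0.03-40 uM), at 37 C. Well value is SD across electrodes of spikes-in-bursts/total spikes; endpoint is percent change, DMSO-referenced.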

Experiment [16] in a line: CCTE_Shafer_MEA_acute_per_network_burst_spike_number_mean: CCTE's Neural Acute Assay for Average Number of Spikes in a Network Burst, Shafer Lab (AID 2284019).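 On AC50: curve fitted for loss of signal so actives reduce spikes per network burst.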 In a few lines:
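Acute exposure of rat primary cortical networks (DIV 13/15) on MEAs; adaptive spike detection at 8x rms noise, 37 C. Percent change in spikes per network burst after 40 min with compound (0.03-40 uM), negative direction vs DMSO.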

The nature of experiment [17]: CCTE_Shafer_MEA_acute_per_network_burst_spike_number_std: CCTE's Neural Acute Assay for Standard Deviation of Number of Spikes in a Network Burst, Shafer Lab (AID 2284020).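 Further: fitted for decrease in spike-number SD versus DMSO so actives lower it.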 In a few lines:
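Acute MEA exposure, rat cortical neurons, 0.03-40 uM. Per-well % change versus own baseline; DMSO as negative control.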

Experiment [18] can be described thus: CCTE_Shafer_MEA_acute_per_network_burst_electrodes_number_mean: CCTE's Neural Acute Assay for Mean Number of Electrodes in a Network Burst, Shafer Lab (AID 2284021).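 Further: curves fitted for decreases only so hits reduce electrodes per burst.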 In a few lines: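 Rat primary cortical neurons on 16-electrode MEA wells were recorded 40 min at baseline on DIV 13 or 15, then 40 min after compound (0.03-40 uM), at 37 C. Value is percent change per well, fitted in loss direction versus DMSO.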

The nature of experiment [19]: CCTE_Shafer_MEA_acute_network_burst_percentage: CCTE's Neural Acute Assay for Percentage of Network Bursts, Shafer Lab (AID 2284022).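 Further: curves fitted for loss so actives lower network burst percentage.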 In a few lines:
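Primary rat cortical neurons on 16-electrode MEA wells, treated on DIV 13 or 15 with compound (0.03-40 uM); 40-min baseline and 40-min post-exposure recordings at 37 C. Value is percent change in spikes within network bursts versus baseline, DMSO negative control.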

Another experiment concerns DIO1 (gene 1733). In words: CCTE_GLTED_hDIO1: CCTE's human Deiodinase 1 (DIO1) Inhibition Assay, Great Lakes Toxicology and Ecology Division (GLTED) Lab (AID 2283987; active means hit-call score of the fitted dose curve at least 0.9, where 1 is the maximum;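 further: isolated human DIO1 enzyme in a cell-free setup rather than cells; enzyme activity read as free iodide liberated from substrate via Sandell-Kolthoff colorimetry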). In a few lines:
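Cell-free human DIO1 enzyme was incubated with test chemical for 3 h, and iodide released from substrate was measured by Sandell-Kolthoff absorbance. Loss of signal versus DMSO baseline indicated inhibition; plates were run in triplicate.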

Chain of Ratio of Nucleoli Translocation and Cytoplasm, AR (gene 367) (P10275 whole entry, looked up): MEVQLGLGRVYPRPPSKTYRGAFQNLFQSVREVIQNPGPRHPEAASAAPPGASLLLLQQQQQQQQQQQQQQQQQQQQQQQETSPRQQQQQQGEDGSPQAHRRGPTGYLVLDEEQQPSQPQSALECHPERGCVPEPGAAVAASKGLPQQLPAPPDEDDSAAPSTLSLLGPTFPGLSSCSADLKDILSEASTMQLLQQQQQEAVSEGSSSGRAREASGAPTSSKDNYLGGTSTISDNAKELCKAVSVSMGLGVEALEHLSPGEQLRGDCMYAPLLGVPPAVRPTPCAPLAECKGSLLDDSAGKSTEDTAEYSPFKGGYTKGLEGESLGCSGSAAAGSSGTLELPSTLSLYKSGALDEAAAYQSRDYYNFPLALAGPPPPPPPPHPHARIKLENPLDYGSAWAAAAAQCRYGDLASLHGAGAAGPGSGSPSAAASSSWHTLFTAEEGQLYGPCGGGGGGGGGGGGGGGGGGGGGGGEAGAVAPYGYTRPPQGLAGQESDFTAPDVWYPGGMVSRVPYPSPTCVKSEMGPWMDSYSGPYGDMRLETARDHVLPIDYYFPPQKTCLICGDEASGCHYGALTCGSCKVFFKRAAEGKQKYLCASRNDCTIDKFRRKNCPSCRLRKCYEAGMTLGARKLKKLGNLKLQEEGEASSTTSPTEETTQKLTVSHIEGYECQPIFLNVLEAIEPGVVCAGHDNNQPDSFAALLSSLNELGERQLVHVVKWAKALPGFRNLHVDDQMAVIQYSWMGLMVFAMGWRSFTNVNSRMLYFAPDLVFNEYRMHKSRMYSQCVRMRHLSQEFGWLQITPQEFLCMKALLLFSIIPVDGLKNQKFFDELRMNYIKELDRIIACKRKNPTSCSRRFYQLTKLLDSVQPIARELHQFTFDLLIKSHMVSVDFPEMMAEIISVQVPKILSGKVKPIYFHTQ
Chain of Nucleoli Translocation, AR (gene 367) (P10275 whole entry, looked up): as above

Take `C[Si](O[Si](C)(C)C)O[Si](C)(C)C`: the result in experiment [1] was inactive.
Regarding `c1ccc2[nH]ccc2c1`, the outcome in experiment [1], in [2], in [3], in experiment [4], in experiment [5] and in experiment [6] was inactive. Also, the compound was classed as inactive in experiment [7]. Further, the AC50 in experiment [6] was 55.3 µM (active).
As to `NCCNCCN`, the compound was called inactive in experiment [8], in experiment [9], in [10], in experiment [11], in experiment [12] and in [13]. Moreover, the outcome in experiment [14], in [15], in experiment [16], in experiment [17], in experiment [18] and in experiment [19] was inactive.
Turning to `CCCCCCCCCCCCCCCC(=O)OC[C@H](O)[C@H]1OC(=O)C(O)=C1O`, the concentration at half-maximal activity (AC50) in the experiment with DIO1 (gene 1733) was 89.6 µM (active). Moreover, the compound was called inactive in [1], in experiment [2], in experiment [3] and in experiment [4].
For the compound `CCC/C=C/C=O`, the outcome in experiment [1], in experiment [2], in experiment [3] and in [4] was inactive.
On to `Nc1cc([N+](=O)[O-])ccc1O`, for which the AC50 was 2.98 µM (active) in experiment [8]; 25.1 µM (active) in experiment [12]; 23.7 µM (active) in experiment [14]; 0.0403 µM (active) in experiment [16]; 0.226 µM (active) in [17]; 15 µM (active) in experiment [19]. Moreover, the compound was classed as inactive in [9], in experiment [10], in [11], in experiment [13], in [15] and in [18].
Take `OC[C@H]1O[C@H](O[C@]2(CCl)O[C@H](CCl)[C@@H](O)[C@@H]2O)[C@H](O)[C@@H](O)[C@H]1Cl`: the compound was classed as inactive in experiment [8], in experiment [9], in experiment [10], in [11], in experiment [12] and in experiment [13]. Besides, the result in experiment [14], in experiment [15], in experiment [16], in experiment [17], in experiment [18] and in [19] was inactive.
In the case of `O=C[C@@H](O)[C@H](O)[C@H](O)CO`, the compound was called inactive in [1], in experiment [2], in [3] and in experiment [4].
Turning to `OCCN1CCNCC1`, the result in experiment [5] and in [6] was inactive.
In the case of `CC(=O)[C@H]1CC[C@H]2[C@@H]3CC=C4C[C@@H](O)CC[C@]4(C)[C@H]3CC[C@]12C`, the AC50 in experiment [8] was 0.0079 µM (active); in [9], 0.00537 µM (active); in experiment [10], 0.0144 µM (active); in experiment [14] it was 2.98 µM (active); in experiment [16], 15 µM (active); in experiment [19], 0.0267 µM (active). In addition, the outcome in experiment [5], in [6], in experiment [11], in experiment [12], in experiment [13] and in experiment [15] was inactive. For the same compound, the result in experiment [17] and in [18] was inactive.
As to `NCCCN1CCOCC1`, the compound was classed as inactive in experiment [1], in experiment [2] and in [4].
`CCCCCCCCCCCCCOS(=O)(=O)O`: the compound was called inactive in [1] and in experiment [4].
On to `O=c1cc(-c2ccccc2)oc2cc(O)cc(O)c12`, for which the compound was classed as inactive in experiment [1], in [3], in [4], in [5] and in experiment [6].
In the case of `CC(=O)OCCC(C)CC(C)(C)C` (stereo unspecified), the outcome in experiment [8], in experiment [9], in experiment [10], in [11], in experiment [12] and in experiment [13] was inactive. Also, the outcome in [14], in [15], in experiment [16], in experiment [17], in experiment [18] and in experiment [19] was inactive.
